Experimental data: PubChem BioAssay (Tox21)
Records with an inconclusive call do not appear. Activity calls are given as the source filed them. Unless noted, calls come from the whole dose curve; as a rule, active = well fitted curve in the direction sought with a large enough effect in the repeat runs; inconclusive = weak or mixed curves; inactive = no such curve, though single readings can be large; an effect the other way counts as inactive or inconclusive.

Tests used:
[1] = molecular target: Progesterone receptor (Homo sapiens) (UniProt P06401); experiment: qHTS assay to identify small molecule agonists of the progesterone receptor (PR) signaling pathway (AID 1346784; calls by dose curve; note: nearly all actives have a fitted effect of over 30% in size)
Method in brief: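 Seed PR-UAS-bla HEK 293T cells (2% charcoal-stripped FBS), incubate 6 hr at 37C; add compounds in DMSO, 16 hr at 37C; add LiveBLAzer B/G substrate, 2 hr RT; read fluorescence intensity.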

[2] = molecular target: Progesterone receptor (Homo sapiens) (UniProt P06401); experiment: qHTS assay to identify small molecule antagonists of the progesterone receptor (PR) signaling pathway (AID 1346795; active = well fitted inhibition curve with a large enough effect in the signal ratio in the repeat runs, not every such curve was filed as active; the % refers to the signal ratio; note: potency is the fitted concentration of half-maximal effect)
Method in brief: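 Screening used a GripTite HEK293T line with PR-responsive UAS-beta-lactamase. Cells were challenged with compound in the presence of 1 nM R5020 final for 16 hr at 37C; B/G FRET substrate, 2 hr room temperature, fluorescence.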

[3] = qHTS assay to identify small molecule antagonists of the progesterone receptor (PR) signaling pathway - cell viability counter screen (AID 1346798); note: series mostly up to about 92 µM; nearly all actives have a fitted effect of over 50% in size
Method in brief: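 Measures cytotoxicity in parallel with the PR antagonist reporter read: HEK293T PR-UAS-bla cells get compound and R5020 for 16 hr, and remaining viable cells are quantified by CellTiter-Glo luminescence.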

[4] = qHTS assay to identify small molecule agonists of the progesterone receptor (PR) signaling pathway - cell viability counter screen (AID 1346799; calls by dose curve; note: nearly all actives have a fitted effect of over 45% in size)
Method in brief: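 Using the same plates as the PR reporter screen, HEK293T PR-UAS-bla cells received compounds for 16 hr at 37C and were then lysed with CellTiter-Glo; luminescence was read 30 min later at room temperature.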

[5] = qHTS assay to identify small molecule antagonists of the TGF-beta/Smad signaling pathway - cell viability counter screen (AID 1346824); note: nearly all actives have a fitted effect of over 50% in size
Method in brief: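 SBE-bla HEK 293T cells, incubated overnight, then compound plus 0.25 ng/mL TGF-beta1 (stock added) for 5 hr at 37 C. Viability was read in the same wells by CellTiter-Glo luminescence after 30 min at room temperature.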

[6] = qHTS assay to identify small molecule agonists of the TGF-beta/Smad signaling pathway - cell viability counter screen (AID 1346829); note: top concentration of the series differs between compounds; nearly all actives have a fitted effect of over 45% in size
Method in brief: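 SBE-bla HEK 293T cells plated overnight, compound exposure 5 hr at 37 C. Viability read in the same wells by CellTiter-Glo luminescence after 30 min at room temperature, following the beta-lactamase read.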

[7] = qHTS assay to identify small molecule agonists of the TGF-beta/Smad signaling pathway (AID 1346859; active = well fitted activation curve with a large enough effect in the signal ratio in the repeat runs, not every such curve was filed as active; the % refers to the signal ratio; note: series mostly up to about 77 µM)
Method in brief: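 Beta-lactamase reporter activity downstream of Smad binding elements was measured in stably transfected HEK 293T cells; compounds were incubated for 5 hr, substrate for 2 hr at room temperature.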

[8] = Human pregnane X receptor (PXR) small molecule agonists, qHTS cell viability counter screen (AID 1346977); note: nearly all actives have a fitted effect of over 50% in size
Method in brief: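 After a 5hr pre-incubation, PXR-Luc HepG2 cells received compounds plus positive control in DMSO and were kept 24hr at 37C. Cell viability was quantified by fluorescence from CellTiter-Fluor added for the final hour.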

[9] = Caspase-3/7 induction in HepG2 cells by small molecules, qHTS assay (AID 1346978); note: nearly all actives have a fitted effect of over 15% in size
Method in brief: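 Wild-type HepG2 cells, 2,000/well, settled 5 hr at 37 C and 5% CO2, then compound-treated for 17 hr; caspase-3/7 activity read by luminescent Caspase-Glo 3/7 after 30 min at room temperature.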

[10] = Caspase-3/7 induction in CHO-K1 cells by small molecules, qHTS cell viability counter screen (AID 1346979); note: nearly all actives have a fitted effect of over 35% in size; note: potency is the fitted concentration of half-maximal effect
Method in brief: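 Multiplexed with Caspase-Glo 3/7 in CHO-K1 cells, this counter screen added CellTiter-Fluor after 16hr of compound exposure and recorded fluorescence 1hr later.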

[11] = Caspase-3/7 induction in CHO-K1 cells by small molecules, qHTS assay (AID 1346980); note: nearly all actives have a fitted effect of over 15% in size
Method in brief: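 Wild-type CHO-K1 cells exposed to compounds for 17hr at 37 C, 5% CO2. Caspase-3/7 activity then measured by Caspase-Glo 3/7 luminescence after 30min at room temperature.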

[12] = Caspase-3/7 induction in HepG2 cells by small molecules, qHTS cell viability counter screen (AID 1346981); note: nearly all actives have a fitted effect of over 30% in size; note: potency is the fitted concentration of half-maximal effect
Method in brief: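 Multiplexed with the caspase-3/7 assay: HepG2 cells, 16 hr compound treatment, CellTiter-Fluor viability detection by fluorescence.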

[13] = molecular target: Nuclear receptor subfamily 1 group I member 2 (Homo sapiens) (UniProt O75469); experiment: Human pregnane X receptor (PXR) small molecule agonists, qHTS assay (AID 1346982); note: nearly all actives have a fitted effect of over 35% in size; note: potency is the fitted concentration of half-maximal effect
Method in brief: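 We seeded PXR-Luc HepG2 cells in assay medium containing 5% charcoal-stripped FBS, added compounds 5 hr later, incubated 24 hr, and read luminescence with ONE-Glo reagent.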

[14] = molecular target: Cytochrome P450 2D6 (Homo sapiens) (UniProt P10635); experiment: Cytochrome P450 Family 2 Subfamily D Member 6 (CYP2D6) small molecule antagonists: luciferase reporter qHTS assay (AID 1671196); note: nearly all actives have a fitted effect of over 50% in size; note: potency is the fitted concentration of half-maximal effect
Method in brief: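 Luminescence (RLU), read 20 min after detection reagent, indicated CYP2D6 conversion of proluciferin to luciferin during a 1 h NADPH-dependent reaction at room temperature.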

[15] = molecular target: Thyrotropin-releasing hormone receptor (Homo sapiens) (UniProt P34981); experiment: qHTS assay to identify small molecule antagonists of the thyrotropin-releasing hormone receptor (TRHR) signaling pathway (AID 1346877; active = well fitted inhibition curve with a large enough effect in the repeat runs, not every such curve was filed as active; note: series mostly up to about 51 µM)
Method in brief: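 Screening used HEK293 cells engineered with TRHR, with a brief 5 min room-temperature compound exposure preceding addition of TRH to 1 nM. The read-out was kinetic calcium-dye fluorescence, concentration-response from 15 doses in triplicate.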

[16] = molecular target: Thyrotropin-releasing hormone receptor (Homo sapiens) (UniProt P34981); experiment: qHTS assay to identify small molecule agonists of the thyrotropin-releasing hormone receptor (TRHR) signaling pathway (AID 1346891; calls by dose curve;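 note: HEK293 cells expressing TRHR with calcium dye readout; series mostly up to about 58 µM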)
Method in brief: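 Overnight-plated (18 h, 37 °C, 5% CO2) TRHR-Hek293 cells; 2 h calcium dye at 37 °C; compound in DMSO; 3-min kinetic fluorescence read.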

[17] = molecular target: Nuclear receptor subfamily 1 group I member 2 (Homo sapiens) (UniProt O75469); experiment: CYP3A4 induction through human pregnane X receptor (PXR) by small molecules, qHTS assay (AID 1346984); note: nearly all actives have a fitted effect of over 40% in size
Method in brief: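 qHTS, concentration-response format: HepG2 DPX-2 line, PXR/CYP3A4-luc. Exposure 24 h, 37C. Substrate Luciferin-IPA 3uM final, 3 h. Detection One-Glo, 30 min RT.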

[18] = qHTS assay to identify small molecule agonists of the estrogen receptor alpha (ER-alpha) signaling pathway in the presence of an antagonist - cell viability counter screen (AID 1259386);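 note: series mostly up to about 92 µM; cells exposed to compounds for 22 h at 37 °C before the viability read; nearly all actives have a fitted effect of over 30% in size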
Method in brief: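 ICI-182,780 at 10.0nM final accompanies the compound titration (15 concentrations, 22hr, 37C) on VM7Luc4E2 cells. The CellTiter-Fluor fluorescence readout runs in the same wells as the luciferase assay.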

[19] = molecular target: Nuclear receptor subfamily 1 group I member 2 (Homo sapiens) (UniProt O75469); experiment: Human pregnane X receptor (PXR) activation by small molecules, qHTS assay (AID 1346985); note: nearly all actives have a fitted effect of over 40% in size; note: potency is the fitted concentration of half-maximal effect
Method in brief: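 DPX-2 cells (HepG2 co-transfected with a PXR response element and a CYP3A4-promoter luciferase construct) were seeded at 2,000 per well, rested 5 hr at 37C, then exposed to DMSO-dissolved compounds for 24 hr. Activation was read as luciferase luminescence.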

Measured: Potency

Sequence of Progesterone receptor (Homo sapiens) (P06401 whole entry, looked up): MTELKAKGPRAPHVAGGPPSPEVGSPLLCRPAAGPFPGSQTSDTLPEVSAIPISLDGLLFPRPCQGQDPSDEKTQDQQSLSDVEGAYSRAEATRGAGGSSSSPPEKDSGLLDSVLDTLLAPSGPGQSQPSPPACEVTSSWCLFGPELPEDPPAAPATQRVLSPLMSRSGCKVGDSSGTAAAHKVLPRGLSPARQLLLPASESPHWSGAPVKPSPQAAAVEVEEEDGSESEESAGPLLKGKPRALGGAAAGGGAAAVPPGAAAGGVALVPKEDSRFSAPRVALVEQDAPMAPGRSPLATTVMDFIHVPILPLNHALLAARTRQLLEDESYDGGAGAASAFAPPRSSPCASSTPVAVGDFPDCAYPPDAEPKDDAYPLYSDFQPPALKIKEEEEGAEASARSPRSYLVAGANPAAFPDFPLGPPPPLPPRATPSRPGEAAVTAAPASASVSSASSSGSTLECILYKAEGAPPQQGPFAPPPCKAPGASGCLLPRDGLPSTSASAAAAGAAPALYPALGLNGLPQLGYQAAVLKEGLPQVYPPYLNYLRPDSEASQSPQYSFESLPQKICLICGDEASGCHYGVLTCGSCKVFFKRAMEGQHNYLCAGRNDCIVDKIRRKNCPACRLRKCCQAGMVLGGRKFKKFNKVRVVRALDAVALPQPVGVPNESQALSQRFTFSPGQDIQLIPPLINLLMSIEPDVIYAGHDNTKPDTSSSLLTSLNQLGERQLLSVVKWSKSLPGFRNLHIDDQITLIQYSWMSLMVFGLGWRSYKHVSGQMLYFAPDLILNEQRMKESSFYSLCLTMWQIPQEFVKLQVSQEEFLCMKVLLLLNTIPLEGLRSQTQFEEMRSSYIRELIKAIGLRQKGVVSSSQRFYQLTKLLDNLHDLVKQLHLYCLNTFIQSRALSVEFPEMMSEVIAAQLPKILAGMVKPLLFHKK
Sequence of Thyrotropin-releasing hormone receptor (Homo sapiens) (P34981 whole entry, looked up): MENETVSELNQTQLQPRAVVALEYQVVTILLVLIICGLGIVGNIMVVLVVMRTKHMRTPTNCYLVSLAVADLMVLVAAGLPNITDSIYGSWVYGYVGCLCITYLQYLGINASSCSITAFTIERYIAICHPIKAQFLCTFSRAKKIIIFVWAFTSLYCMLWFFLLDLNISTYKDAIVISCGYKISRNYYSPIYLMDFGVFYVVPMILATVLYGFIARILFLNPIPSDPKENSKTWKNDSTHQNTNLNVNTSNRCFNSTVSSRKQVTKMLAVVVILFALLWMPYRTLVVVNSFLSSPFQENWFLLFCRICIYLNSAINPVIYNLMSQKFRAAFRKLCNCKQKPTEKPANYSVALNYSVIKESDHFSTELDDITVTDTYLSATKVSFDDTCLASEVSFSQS
Sequence of Cytochrome P450 2D6 (Homo sapiens) (P10635 whole entry, looked up): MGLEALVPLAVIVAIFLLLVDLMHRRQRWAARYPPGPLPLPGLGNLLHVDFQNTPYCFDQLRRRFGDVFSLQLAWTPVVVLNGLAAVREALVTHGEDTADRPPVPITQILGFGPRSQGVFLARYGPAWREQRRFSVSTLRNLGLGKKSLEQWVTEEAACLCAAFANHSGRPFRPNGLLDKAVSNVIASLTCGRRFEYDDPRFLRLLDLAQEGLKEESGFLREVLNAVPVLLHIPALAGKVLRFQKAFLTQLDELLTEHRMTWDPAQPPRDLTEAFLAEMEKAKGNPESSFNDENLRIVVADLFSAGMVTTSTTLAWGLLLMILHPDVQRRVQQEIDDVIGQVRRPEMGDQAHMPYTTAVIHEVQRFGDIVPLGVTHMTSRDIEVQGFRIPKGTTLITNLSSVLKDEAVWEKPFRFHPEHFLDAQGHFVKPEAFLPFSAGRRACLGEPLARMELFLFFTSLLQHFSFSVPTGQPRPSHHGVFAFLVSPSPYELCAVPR
Sequence of Nuclear receptor subfamily 1 group I member 2 (Homo sapiens) (O75469 whole entry, looked up): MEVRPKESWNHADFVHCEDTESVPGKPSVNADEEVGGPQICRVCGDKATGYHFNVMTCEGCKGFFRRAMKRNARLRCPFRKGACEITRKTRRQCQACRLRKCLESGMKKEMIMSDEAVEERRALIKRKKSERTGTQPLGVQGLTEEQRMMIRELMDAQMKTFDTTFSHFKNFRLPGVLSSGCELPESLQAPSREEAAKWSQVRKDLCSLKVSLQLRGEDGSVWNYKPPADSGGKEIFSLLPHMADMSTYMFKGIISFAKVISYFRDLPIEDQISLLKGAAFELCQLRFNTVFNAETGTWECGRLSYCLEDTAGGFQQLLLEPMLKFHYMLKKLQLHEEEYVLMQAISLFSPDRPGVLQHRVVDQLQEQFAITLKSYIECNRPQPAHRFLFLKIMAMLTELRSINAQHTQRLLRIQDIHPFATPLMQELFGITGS

C/C=C(\C)C(=O)OCCC(C)CCC=C(C)C (stereo not given)
not listed: [15] | [16] | [17] | [18] | [19]
inactive: all other assays above

CC(C)(O)c1ccccc1CC[C@@H](SCC1(CC(=O)O)CC1)c1cccc(/C=C/c2ccc3ccc(Cl)cc3n2)c1
not listed: [4] | [10] | [18] | [19]
inactive: all other assays above

C[C@@H]1C[C@H]2[C@@H]3CCC4=CC(=O)C=C[C@]4(C)[C@@]3(F)[C@@H](O)C[C@]2(C)[C@@]1(O)C(=O)CO
inactive: [18] | [5] | [6] | [7] | [8] | [9] | [10] | [11] | [12]

CCC(C)(O)CCC=C(C)C (stereo not given)
not listed: [1] | [2] | [3] | [17] | [19]
inactive: all other assays above

COCC(O)CO (stereo not given)
not listed: [13] | [17] | [18] | [19]
inactive: all other assays above

O=C(/C=C/c1ccccc1)OCCCc1ccccc1
not listed: [1] | [2] | [3] | [15] | [16] | [17] | [19]
inactive: all other assays above

CCC1(C)CC(=O)NC1=O (stereo not given)
not listed: [18]
inactive: all other assays above

CC(C)(C)C(=O)C(Oc1ccc(Cl)cc1)n1ccnc1 (stereo not given)
active: [2] 23.7 µM | [13] 23.7 µM | [19] 15.8 µM
not listed: [4] | [7] | [10] | [14] | [17] | [18]
inactive: all other assays above

O=Cc1c(Cl)cccc1Cl
not listed: [13] | [17] | [18] | [19]
inactive: all other assays above

C=CC(C)(C)CC(=O)OC
active: [13] 68.8 µM | [14] 63.5 µM
inactive: [18] | [3] | [5] | [6] | [7] | [15] | [16] | [9] | [11]

CCC(Cc1ccccc1)(C(=O)c1ccc(N2CCOCC2)cc1)N(C)C (stereo not given)
active: [2] 48.6 µM | [13] 30.6 µM | [14] 7.96 µM
inactive: [1] | [6] | [7] | [16] | [9] | [11]

CC1C2CC(CC2C2CCCC(O)C2)C1(C)C (stereo not given)
active: [10] 68.6 µM
not listed: [1] | [2] | [3] | [8] | [9] | [17] | [19]
inactive: all other assays above

Oc1cc(O)c(Cl)cc1Cl
active: [2] 49.7 µM
not listed: [4] | [14] | [15] | [16] | [17] | [18] | [19]
inactive: all other assays above

Nc1ccc(C(=O)OCCCOC(=O)c2ccc(N)cc2)cc1
inactive: [18] | [5] | [6] | [7] | [16] | [8] | [9] | [11] | [12]
active: [14] 39.9 µM

CCCCC(CC)COC(=O)COc1ccc(Cl)cc1C (stereo not given)
not listed: [15] | [16] | [17] | [18] | [19]
inactive: all other assays above

Nc1ccc(S(=O)(=O)O)cc1
not listed: [2] | [14] | [17] | [18] | [19]
inactive: all other assays above

O=C(CS)OCCOC(=O)CS
not listed: [3] | [7] | [13] | [17] | [18] | [19]
inactive: all other assays above

CC(=O)CC(c1ccc([N+](=O)[O-])cc1)c1c(O)c2ccccc2oc1=O (stereo not given)
active: [14] 38.9 µM
not listed: [10] | [13] | [15] | [16] | [18]
inactive: all other assays above

COCCOC
active: [10] 14.6 µM | [12] 13 µM
inactive: [18] | [3] | [5] | [6] | [7] | [15] | [16] | [9] | [11]
